Compounds with a hit are over-represented: about 4.6% of the library has one in this group of screens.
ABHD5-PLIN5 inh: ABHD5-PLIN5 interaction inhibitors, primary screen, cell lysate, split luciferase complementation, luminescence; 360,000 compounds, 0.78% hits; inhibition, % at 4 µM; Split G. princeps luciferase complementation, 4 h;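 active = inhibition above the mean inhibition across every tested compound plus 3 SD, cut at about 22% in these data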
CF NFkB inh: inhibitors of PAF-induced NF-kB signaling, primary screen, cell-based, GFP fluorescence, uHTS. KKLEB NF-kB-GFP reporter, GFP fluorescence overnight. inhibition, % at 5 µM. 360,000 compounds, 0.86% hits. AID 588850, 2011;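 active = at least 50% inhibition at 5 µM, scaled per plate between neutral and stimulator controls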;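 also: PAF is a Pseudomonas aeruginosa culture filtrate used as stimulus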
Mdm2-MdmX inh: inhibitors of human Mdm2-MdmX association, primary screen, cell-based, luminescence, split luciferase, SaOS-2, uHTS. SaOS-2 split-luciferase Mdm2/MdmX complementation. 330,000 compounds, 3% hits. Protein Mdm4 (Homo sapiens) + E3 ubiquitin-protein ligase Mdm2 (Homo sapiens), …. inhibition, % at 8 µM;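 active = inhibition of at least 50% at 8 µM in the primary screen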
Peg3 prom inh: Peg3 promoter-driven luciferase inhibitors, primary screen, cell-based, HeLa, luciferase luminescence | HeLa PEG-Prom luciferase reporter, overnight | inhibition, % at 20 µM | 360,000 compounds, 1.7% hits;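 active = inhibition of at least 50% at 20 µM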
KKLEB cytotox: cytotoxicity in KKLEB CF airway cells, primary screen, cytotoxicity control for CF NF-kB inhibitor project, cell-based, uHTS, fluorescence assay plates | AID 602141, 2011 | 360,000 compounds, 0.36% hits | KKLEB CF airway cells viability, ATPlite luminescence, overnight; hits give low values; cells stimulated with P. aeruginosa culture filtrate | activity change (cytotoxicity), % at 5 µM;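 active = corrected activity change at or below -50% at 5 µM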
HIF-2a block: HIF-2a reporter inhibitors, primary screen, luminescence, 786-0 RCC cells | 786-0 RCC cells HIF-2a reporter, luciferase luminescence, overnight | inhibition, % at 18.8 µM | 360,000 compounds, 0.72% hits;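 active = inhibition of the luminescence signal of 40% or more relative to plate controls, in a single-dose primary screen at 18.75 µM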
Mdm2 MdmX conf: Mdm2-MdmX complex disruptors, retested hits, confirmation, luminescence, single concentration. Mdm2-MdmX binding, luminescent assay. shares compounds with Mdm2-MdmX inh. AID 489028, 2010. inhibition, % at 8 µM. 10,000 compounds, 55% hits; in the data active = inhibition above about 40%
FLuc counter: full-length luciferase signal inhibition, confirmation, counter-screen for Mdm2/MdmX interaction inhibitor project, cell-based, single concentration, SaOS-2; shares compounds with Mdm2-MdmX inh; SaOS-2 full-length luciferase counterscreen, luminescence; AID 504607, 2011; 6,200 compounds, 77% hits; inhibition, % at 8 µM;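 active = mean inhibition at 8 µM reaching about 37%, which flags the compound as non-specific, limit read from the data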;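 also: p53-null SaOS-2 cells with luciferase driven by a doxycycline-inducible promoter; compound on cells about two nights before reading with doxycycline added after day one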
Large screens that a line does not name were inactive (follow-up assays come after a bar, where shown); ! = a repeat was not active.

C/C(=N\NC(=O)c1nnn(-c2nonc2N)c1CN1CCCCC1)c1ccccc1O	Mdm2-MdmX inh 51 | Mdm2 MdmX conf 47 | FLuc counter 44
COc1ccc(-c2csc3ncnc(N4CCN(S(=O)(=O)c5cccc(C(F)(F)F)c5)CC4)c23)cc1	none
O=CNC1CCCc2c1[nH]c1ccc(Cl)cc21 (stereo not drawn)	none
Cc1csc(NC(=O)Cc2coc3cc(C)c(C(C)C)cc23)n1	Mdm2-MdmX inh 80.4 | Mdm2 MdmX conf 69.3 | FLuc counter 57.4
CCN(CC(=O)NCc1cccs1)C(=O)Cc1ccc(Cl)c(Cl)c1	none
COc1ccc(Cc2nc3c4c(ncn3n2)Oc2c(ccc3ccccc23)C4c2ccc(OC)c(OC)c2)cc1 (stereo not drawn)	none
O=C(O)c1cccc(N/N=C/c2ccc(-c3ccccc3)cc2)c1	none (no result: Mdm2-MdmX inh)
O=C1/C(=C/c2cccs2)SC(=S)N1CCCC(=O)N(CCO)c1ccccc1	Mdm2-MdmX inh 53 | Mdm2 MdmX conf inactive
CCCCNC(=O)c1ccc2nc(CC)c(N(C)Cc3ccc(OC)cc3)n2c1	none (no result: Mdm2-MdmX inh)
COCc1cccc(-c2csc(C(C)(NC(C)=O)c3ccc(OC)cc3)n2)c1 (stereo not drawn)	none (no result: Mdm2-MdmX inh)
CC(C)(C)c1ccc2c(c1)C(=O)c1ccccc1C2=O	none
Cn1cc(C(=O)N/N=C/c2ccc(Br)c([N+](=O)[O-])c2)c2ccccc21	Mdm2-MdmX inh 51.2, Peg3 prom inh 52.0 | Mdm2 MdmX conf inactive
COC(=O)/N=C/c1c(NCc2ccccc2)nc2c(C)cccn2c1=O	Mdm2-MdmX inh 70 | Mdm2 MdmX conf inactive
COC1=CC(=O)OC(c2ccco2)C1 (stereo not drawn)	none (no result: Mdm2-MdmX inh)
CCOc1cc(/C=C/c2cc(C(F)(F)F)[nH]c(=O)n2)ccc1O	none
CN(C)c1ccnc2c[cH-]cc12.[Fe].c1ccc(-[c-]2[c-](-c3ccccc3)[c-](-c3ccccc3)[c-](-c3ccccc3)[c-]2-c2ccccc2)cc1 (stereo not drawn)	Mdm2-MdmX inh 98, Peg3 prom inh 96 | Mdm2 MdmX conf 78 | FLuc counter 37!
Cc1cc(C2(c3ccc(O)c(C)c3)OC(=O)c3ccccc32)ccc1O	none
Cc1ccc(C(=O)O/N=C(\N)c2ccccc2)c(Cl)c1	Mdm2-MdmX inh 80 | Mdm2 MdmX conf 58 | FLuc counter 120
CCN(CC)c1ccc2c(Cl)c(Br)c(=O)oc2c1	Mdm2-MdmX inh 100, Peg3 prom inh 104, HIF-2a block 88 | Mdm2 MdmX conf 44 | FLuc counter inactive
COC(=O)c1ccc(CNC(=O)C2CCC(=O)N(CCc3ccccn3)C2)cc1 (stereo not drawn)	none (no result: Mdm2-MdmX inh)
C#CCOCCOCCOCCNc1nc(N2CCN(C(=O)CCCCCCCCCCNC(=O)Cn3cc(C[C@@H](C)O)nn3)CC2)nc(N2CCN(C(=O)CCCCCCCCCCNC(=O)[C@H](CO)n3cc(CCCSC)nn3)CC2)n1	none
CC(C)c1ccc(OCC(=O)NNC(=S)NC(=O)c2ccco2)c(Br)c1	Mdm2-MdmX inh 50 | Mdm2 MdmX conf 43 | FLuc counter 71
Cc1cccc(NC(=O)Cn2cnc3c(oc4ccccc43)c2=O)c1C	Mdm2-MdmX inh 64 | Mdm2 MdmX conf inactive
O=C(Nc1ccc(Oc2ccc(NC(=O)Nc3ccccc3Cl)cc2)cc1)Nc1ccccc1Cl	Mdm2-MdmX inh 54.0 | Mdm2 MdmX conf 40.5 | FLuc counter 47.0
CCn1c(SCC(=O)Nc2ccc(C(C)=O)cc2)nc2c([nH]c3ccccc32)c1=O	Mdm2-MdmX inh 62 | Mdm2 MdmX conf inactive
C/C=C/c1cc(CN2CCN(c3ccccc3)CC2)c(O)c(OC)c1	Mdm2-MdmX inh 82 | Mdm2 MdmX conf 45 | FLuc counter 83
COc1ccc(S(=O)(=O)N(C)C[C@@H]2OCc3cnnn3CCCC(=O)N([C@H](C)CO)C[C@@H]2C)cc1	none (no result: Mdm2-MdmX inh)
COCCN(CCOC)S(=O)(=O)c1ccc(C(=O)Nc2sc3c(c2C(N)=O)CCCCC3)cc1	Mdm2-MdmX inh 82 | Mdm2 MdmX conf 57 | FLuc counter 116
Cc1ccc(S(=O)(=O)N2C(=O)CCC2C(N)=O)cc1 (stereo not drawn)	none
CCOC(=O)C1=CN(Cc2ccco2)S(=O)(=O)N(CC)C1c1ccc(C(F)(F)F)cc1 (stereo not drawn)	none
Cc1ccc(C(C(=O)NCc2ccco2)N(Cc2ccco2)C(=O)CNC(=O)c2ccco2)cc1 (stereo not drawn)	none
CC(=O)c1c(C)[nH]c(C(=O)COC(=O)c2ccc(Cl)nc2)c1C	none
CCn1cc(C(=O)NCCCN2CC(C)CC(C)C2)c(=O)c2cc(S(=O)(=O)N(C)C3CCCCC3)ccc21 (stereo not drawn)	Mdm2-MdmX inh 51.7, Peg3 prom inh 72.6 | Mdm2 MdmX conf inactive | FLuc counter 60.1
Cc1nnsc1C(=O)N/N=C/c1ccc2ccccc2c1O	Mdm2-MdmX inh 63 | Mdm2 MdmX conf 75 | FLuc counter inactive
CCCOc1ccc(/C=N/Nc2cc(N3CCOCC3)ncn2)c(O)c1	CF NFkB inh 54, Mdm2-MdmX inh 73 | Mdm2 MdmX conf 81 | FLuc counter inactive
CC(=O)Nc1ccc(Nc2cc(C)nc3c(-c4ccc(Cl)cc4)c(C)nn23)cc1	none
Cc1oc2cc(O)cc(C)c2c(=O)c1-c1cnn(-c2ccccc2)c1	Mdm2-MdmX inh 58 | Mdm2 MdmX conf inactive
C=CCNC(=O)c1ccc(-c2nc(-c3ccc(Cl)c(Cl)c3)cs2)cc1	Mdm2-MdmX inh 52 | Mdm2 MdmX conf inactive
C=CC(=O)Nc1cccc(Oc2ccnc3[nH]ccc23)c1	none (no result: Mdm2-MdmX inh)
CC(C)S(=O)(=O)c1csc(NC(=O)Nc2cc(Cl)ccc2Cl)c1Cl	Mdm2-MdmX inh 62 | Mdm2 MdmX conf inactive | FLuc counter 93
COc1ccc(CC(=O)Nc2cccc(-c3nnc(-c4cccc(C)c4)o3)c2)cc1OC	Mdm2-MdmX inh 93 | Mdm2 MdmX conf 61 | FLuc counter 41
COc1ccc(N(C(=O)c2cnccn2)C(C(=O)NC2CCCCC2)c2ccccc2)cc1 (stereo not drawn)	none
COc1cc(C(=O)Nc2ccccc2C(=O)Nc2ccccn2)cc(OC)c1OC	Mdm2-MdmX inh 63 | Mdm2 MdmX conf 52 | FLuc counter 47
CCCNc1nc(=S)n(-c2ccccc2)c(C)c1C(C)=O	none
